Hits are enriched below; roughly 9.2% of the tested compounds scored in any of these assays.
NPC1 prom act: activates the NPC1 promoter; Huh7 NPC1 promoter luciferase reporter, 24 h; Potency, µM (titrated, usually from 9.22 µM), without a hit: at the top dose activation, hits mostly activators; 320,000 compounds, 2.4% hits; note: % of control where 0% means no effect; nearly all actives have a fitted effect of over 60% in size
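Cells: Huh7 expressing luciferase under the NPC1 promoter, 1500/well. Seeded 2 h, compound added, incubated 24 h at 37 °C. Luciferase reagent, 10 min ambient, then luminescence.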
FLuc modulator: counter-screen for miR-21 project: firefly luciferase inhibitors or activators; P08659; 360,000 compounds, 6.9% hits; Potency, µM (top dose mostly 57.5 µM), without a hit: at the top dose activity change, negative = inhibition, hits mostly inhibitors; purified FLuc, Km substrates, luminescence inhibition;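 note: plate controls were vehicle for no effect and reference inhibitor for full effect; nearly all actives have a fitted effect of over 55% in size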
Target sequence (P08659 whole entry, looked up): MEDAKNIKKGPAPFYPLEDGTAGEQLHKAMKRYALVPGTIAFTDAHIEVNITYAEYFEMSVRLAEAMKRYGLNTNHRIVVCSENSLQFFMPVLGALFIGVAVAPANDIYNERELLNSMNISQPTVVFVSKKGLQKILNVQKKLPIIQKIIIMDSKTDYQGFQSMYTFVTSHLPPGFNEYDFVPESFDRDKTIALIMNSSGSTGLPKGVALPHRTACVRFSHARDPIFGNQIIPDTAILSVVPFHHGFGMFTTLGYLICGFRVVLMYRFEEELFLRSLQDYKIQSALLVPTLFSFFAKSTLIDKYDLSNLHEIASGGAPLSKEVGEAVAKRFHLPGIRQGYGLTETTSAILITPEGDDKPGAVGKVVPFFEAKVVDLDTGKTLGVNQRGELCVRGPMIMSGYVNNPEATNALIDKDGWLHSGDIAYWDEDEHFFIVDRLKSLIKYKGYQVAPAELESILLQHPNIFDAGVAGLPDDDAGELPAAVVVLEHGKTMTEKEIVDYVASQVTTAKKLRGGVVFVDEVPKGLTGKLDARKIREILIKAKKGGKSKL
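Purified P. pyralis luciferase, 10 nM final, with Km-level 10 uM D-luciferin and 10 uM ATP in 50 mM Tris acetate pH 7.5, 10 mM Mg acetate, 0.01% Tween-20, 0.05% BSA; 6-point qHTS titration about 60 µM downward; luminescence read.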
ELG1 repair inh: blocks ELG1-dependent DNA repair in HEK293T cells; HEK293T ELG1-luciferase reporter, luminescence, 16 h; DNA damage induced by 5-fluorouridine; Potency, µM (highest dose often 46.1 µM), for the others: at the highest dose activity change, negative = inhibition, actives largely listed as inhibitors; 330,000 compounds, 2.3% hits; AID 504467; note: % is set by controls: 0 for no effect and ±100 for the full control effect; nearly all actives have a fitted effect of over 55% in size
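HEK293T cells expressing luciferase-tagged ELG1 (2,000/well) received 5-Fluorouridine plus compound or DMSO for 16 hr at 37 °C. Luciferase was read by ONE-Glo luminescence after 30 min at room temperature.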
Rab9 promoter act: Rab9 promoter activation. Huh7 Rab9 promoter-luciferase reporter, luminescence, 24 h. 320,000 compounds, 2.8% hits. AID 485297. Potency, µM (top dose mostly 9.22 µM), inactives show at the highest dose activation, negative = inhibition, most hits filed as activators; note: % of control where 0% means no effect; nearly all actives have a fitted effect of over 60% in size
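Luminescence from Amplite-detected luciferase (10 minutes, ambient) reports Rab9 promoter activation. Before that, stable Rab9-luciferase Huh7 cells (1500/well, reduced-serum OP-MEM I plus 10% FBS) were exposed to compound for 24 hours at 37C.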
ELG1 genotoxic: inducers of genotoxicity in HEK293T ELG1-luciferase cells; HEK293T ELG1-luciferase reporter, luminescence, 16 h; Potency, µM (titrated, usually from 46 µM), inactives show at the top dose activity change, positive = activation, actives largely listed as activators; 330,000 compounds, 1.3% hits; note: % of control where 0% means no effect; nearly all actives have a fitted effect of over 60% in size
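ELG1-luciferase HEK293T cells, 2,000/well; compound pinned in; 16 hr, 37 °C, 5% CO2; ONE-Glo, 30 min RT; luminescence on CCD imager.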
SMN2 splice enh: enhancers of SMN2 splice variant expression; HEK293 SMN2-luciferase splicing reporter, luminescence, 30-36 h; Potency, µM (highest dose often 46.1 µM), for inactives: top-dose activity change, positive = activation, most hits filed as activators; 210,000 compounds, 2.8% hits; AID 1458; note: % of control where 0% means no effect; nearly all actives have a fitted effect of over 55% in size
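HEK293 cells carry an SMN2 […]–luciferase reporter in which exon 7 inclusion puts luciferase in frame. Cells were plated 10-12 h before compound addition, then incubated 30-36 h at 37C. ONE-Glo luminescence was read; sodium butyrate at 4.5 mM final served as control.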
Starred values were filed as active, the others as inactive; ? = inconclusive; . = no result given; [ ] = another dose, or the depositor's remark. Calls come from the whole dose curve; as a rule, active = well fitted curve in the direction sought with a large enough effect; inconclusive = small, poorly fitted or top-dose-only effect, or another doubt; inactive = no such curve, though single readings can be large; an effect the other way counts as inactive or inconclusive. Potency is the fitted concentration of half-maximal effect.

SMILES | NPC1 prom act | FLuc modulator | ELG1 repair inh | Rab9 promoter act | ELG1 genotoxic | SMN2 splice enh
COc1ccc(NC(=O)c2ccccc2SC)c(OC)c1 | -6% | -13% | 15% | -6% | 2% | -1%
CCOc1ccc2nc(NC(=O)CS(=O)(=O)c3ccccc3)sc2c1 | -1% | 12µM* | -30% | 1% | 21% | 6%
CCOC(=O)COc1ccc(/C=C2/C(=O)NN(c3ccc(F)cc3)C2=O)cc1OC | -3% | ? | 56% | 0% | 8% | .
CC(C)CC(=O)Nc1cc2nn(-c3ccccc3)nc2cc1Cl | 1.8µM* | 1.5µM* | ? | 1.4µM* | 4.6µM* | ?
COc1ccc(NC(=O)/C(C#N)=C\c2ccc(OCc3ccc(C(=O)O)cc3)c(OC)c2)cc1 | -4% | -19% | ? | -3% | ? | 27%
COc1ccc2c(c1)c(CC(=O)Nc1nnc(C3CC3)s1)c(C)n2C(=O)c1ccc(Cl)cc1 | -2% | -6% | 5.8µM* | -1% | -7% | .
Cc1ccc(CN2C(=O)CCC2C(=O)NCc2ccccc2Cl)cc1 (centres undefined) | -1% | 4% | -6% | -1% | -7% | 26%
Cc1ccc(CC2CC(=O)N(c3nc4ccccc4s3)C2=O)cc1 (centres undefined) | -1% | 27µM* | 3% | -9% | 0% | .
O=c1[nH]c(CCl)nc2cc(-c3ccc(F)cc3)sc12 | 0% | 0.3µM* | ? | -43% | ? | .
Cc1ccc(NC(=O)CCc2c(C)nn(-c3ccc(N4CCOCC4)nn3)c2C)cc1C | 5% | ? | -1% | 0% | 6% | .
COc1cc2c(C#N)c(N3CCN(c4ccccc4OC)CC3)nc(N)c2c(N)n1 | 0% | 24µM* | 9.2µM* | -8% | -9% | -21%
O=C(CSc1nnnn1C1CCCC1)Nc1cccc(NC(=O)c2ccco2)c1 | -1% | ? | -15% | -1% | 1% | -1%
CC(C)(C)c1csc(NC(=O)c2ccc(Cl)s2)n1 | ? | 6.7µM* | 15% | ? | 4% | -17%
COc1ccc(/C=N/Nc2nonc2N)cc1 | 13% | ? | ? | 23% | 3% | 5%
O=c1c2ccccc2nc2ccc(N3CCOCC3)nn12 | ? | 17µM* | ? | ? | ? | ?
O=[N+]([O-])c1cccc(NC(=S)N2CCc3ccccc32)c1 | 18% | -12% | 13µM* | 7% | 1% | .
CCn1c(N2CCN(C(=S)Nc3ccc(OC)cc3)CC2)nc2ccccc21 | -7% | 2% | ? | -14% | -6% | .
Cc1ccc(/C=N/NC(=O)c2ccncc2)s1 | 1% | ? | 1% | 6% | 3% | .
Cc1ccc(Nc2nc(CSc3nnc(-c4cccnc4)n3-c3ccccc3F)cs2)cc1 | 9% | 2.4µM* | ? | 4% | 4% | 18%
CSc1cccc(NS(=O)(=O)c2cccs2)c1 | 1% | 2% | 5% | 1% | -4% | 13%
CCOC(=O)c1sc2nc(C)nc(Nc3ccc(OC)cc3)c2c1C | -1% | -3% | 6% | 0% | -2% | -3%
Cc1ccc(C(=O)Nc2cccc3cccnc23)cc1Cl | . | 11µM* | . | . | . | -13%
Cc1nc(N)sc1-c1csc(Nc2ccc(Cl)cn2)n1 | 17% | 17µM* | ? | 16% | -1% | -47%
COc1ccccc1C(=O)COC(=O)CN1C(=O)c2ccccc2C1=O | -5% | -2% | 2% | 2% | 1% | .
O=C(Nc1cccc([N+](=O)[O-])c1)C(=O)N1CCCCC1 | ? | ? | ? | 1.3µM* | ? | 18µM*
SMILES | NPC1 prom act | FLuc modulator | ELG1 repair inh | Rab9 promoter act | ELG1 genotoxic | SMN2 splice enh
CC(=O)Nc1ccc(S(=O)(=O)NCCSCc2cccc(Cl)c2)cc1 | -6% | 0% | -24% | -5% | -3% | -21%
Oc1ccccc1/C=N/Nc1ncc(Br)cn1 | -3% | ? | ? | 25% | 16µM* | -73%
Cc1nn(-c2ccccc2)c(C)c1/C=N/NC(=O)c1cc(O)cc(O)c1 | 0% | 19µM* | -29% | -4% | -15% | .
CC(=O)c1cccc(NC(=O)c2ccc(N(C)S(=O)(=O)c3ccc(C)cc3)cc2)c1 | 1% | -3% | 16µM* | 4% | -17% | .
COc1cc(/C=N/NC(=O)C(=O)/C=C2\NC3(CCCC3)Cc3ccccc32)ccc1O | 1% | -19% | 23µM* | -7% | -6% | ?
CC(=O)NC1C(=O)N(CCN2CCOCC2)c2ccc(C)cc21 (centres undefined) | -8% | 21µM* | 16% | 11% | -1% | .
Cc1cccc(OCCOCCn2c(-c3ccc(Cl)cc3)nc3ccccc3c2=O)c1C | . | 3% | . | . | . | 9%
CC1CCN(C(=O)c2cccc(NC(=O)c3nsc4ccccc34)c2)CC1 | . | 3.4µM* | . | . | . | .
CSc1ccc(C2=CC(=O)C[C@H](c3ccc(Cl)cc3)C2)cc1 | 0% | -1% | -20% | -9% | 1% | .
CCOc1ccc(NC(=O)CN(C)C(=O)c2ccc(OCC3CCCO3)cc2)cc1OCC (centres undefined) | 13% | 3% | -2% | 5% | 1% | .
COc1ccc(Nc2cnn(-c3nc4ccccc4s3)c(=O)c2Cl)cc1 | ? | 11µM* | ? | ? | ? | 10µM*
Cc1ccc(CNC(=O)c2ccc(Cn3c(SCc4ccc(F)cc4)nc4cccnc43)cc2)o1 | . | 3.8µM* | . | . | . | 0%
COc1ccc(C(=O)Nc2nc(N)n(-c3ccccc3)n2)cc1OC | 9% | -10% | -13% | -6% | 0% | -2%
CN(C)/C=N/C(=S)Nc1ccc(Br)cc1F | ? | 19µM* | ? | 4µM* | 24% | 28%
O=C1c2ccccc2C(=O)C1(CO)c1ccccc1 | 26% | 15µM* | ? | ? | -8% | 166%
CCC(=O)OCc1cnc(C)c2oc(=O)c(C(=O)Nc3ccccc3C(F)(F)F)cc12 | . | 0% | . | . | . | .
COc1cc(NC(=O)c2cc(C(C)C)on2)c(OC)cc1Cl | 10% | -13% | ? | 3% | -9% | 0%
COc1ccccc1CNC(=O)COC(=O)/C=C/c1ccc2c(c1)OCO2 | . | . | 0% | . | 14% | .
CCCSCCCNC(=O)CN1C(=O)COc2ccc(S(=O)(=O)N3CCCCCC3)cc21 | . | -12% | . | . | . | -2%
CCCCN(Cc1ccccc1)S(=O)(=O)c1ccc2c(c1)CCN2C(=O)C1CCC1 | . | -8% | . | . | . | -9%

Assay outcomes (PubChem BioAssay)
